# Test results as given in article PMC8384837, “Expanding the binding specificity for RNA recognition by a PUF domain”.
# Legend:
# Assay in all cases: yeast three-hybrid, YBZ-1, SC-Leu-His + 0.5 mM 3-AT, 4 days
# Settings in all cases: tags: N-Gal4 AD-HA kept; label: inside an RPR1-promoter hybrid RNA with tandem MS2 sites; ssRNA
# PUM1 PUF domain R7-LYG = PUM1 PUF domain R7-LYG (Homo sapiens, UniProt Q14671 828-1176, S1079L;N1080Y;E1083G)
# Summary of the method: (§1)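 The interaction score is the log change in variant frequency from input to selection. Scores were computed in log2 with a pseudocount of 1 for absent variants, using Illumina sequencing of PCR-amplified repeat regions. The input came from four days on SC-Leu and the selection from four days on SC-Leu-His + 0.5 mM 3-AT. The cells were strain YBZ-1 (LexA–MS2 coat fusion, HIS3 reporter) co-expressing Pumilio-1 PUF domain libraries and matching RNA elements from a centromeric plasmid.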
# PUM1 PUF domain R7-RSS = PUM1 PUF domain R7-RSS (Homo sapiens, UniProt Q14671 828-1176, S1079R;N1080S;E1083S)
# Summary of the method: as §1
# PUM1 PUF domain R8-RHL = PUM1 PUF domain R8-RHL (Homo sapiens, UniProt Q14671 828-1176, N1122R;Y1123H;Q1126L)
# Summary of the method: as §1
# PUM1 PUF domain R8-PWL = PUM1 PUF domain R8-PWL (Homo sapiens, UniProt Q14671 828-1176, N1122P;Y1123W;Q1126L)
# Summary of the method: as §1
# PUM1 PUF domain R3-DHR = PUM1 PUF domain R3-DHR (Homo sapiens, UniProt Q14671 828-1176, C935D;R936H;Q939R)
# Summary of the method: as §1
# PUM1 PUF domain R3-SRH = PUM1 PUF domain R3-SRH (Homo sapiens, UniProt Q14671 828-1176, C935S;Q939H)
# Summary of the method: as §1
# PUM1 PUF domain R3-YRQ = PUM1 PUF domain R3-YRQ (Homo sapiens, UniProt Q14671 828-1176, C935Y)
# Summary of the method: as §1
# PUM1 PUF domain R3-FCL = PUM1 PUF domain R3-FCL (Homo sapiens, UniProt Q14671 828-1176, C935F;R936C;Q939L)
# Summary of the method: as §1
# PUM1 PUF domain R3-LRG = PUM1 PUF domain R3-LRG (Homo sapiens, UniProt Q14671 828-1176, C935L;Q939G)
# Summary of the method: as §1
# PUM1 PUF domain R3-KPS = PUM1 PUF domain R3-KPS (Homo sapiens, UniProt Q14671 828-1176, C935K;R936P;Q939S)
# Summary of the method: as §1
# PUM1 PUF domain R4-GMC = PUM1 PUF domain R4-GMC (Homo sapiens, UniProt Q14671 828-1176, N971G;H972M;Q975C)
# Summary of the method: as §1
# PUM1 PUF domain R4-SPI = PUM1 PUF domain R4-SPI (Homo sapiens, UniProt Q14671 828-1176, N971S;H972P;Q975I)
# Summary of the method: as §1
# PUM1 PUF domain R4-WAK = PUM1 PUF domain R4-WAK (Homo sapiens, UniProt Q14671 828-1176, N971W;H972A;Q975K)
# Summary of the method: as §1
# PUM1 PUF domain R5-WWW = PUM1 PUF domain R5-WWW (Homo sapiens, UniProt Q14671 828-1176, C1007W;R1008W;Q1011W)
# Summary of the method: as §1
# PUM1 PUF domain R5-SVT = PUM1 PUF domain R5-SVT (Homo sapiens, UniProt Q14671 828-1176, C1007S;R1008V;Q1011T)
# Summary of the method: as §1
# PUM1 PUF domain R6-VYE = target: T1, PUM1 PUF domain R6-VYE (Homo sapiens, UniProt Q14671 828-1176, N1043V;Q1047E)
# T1 sequence: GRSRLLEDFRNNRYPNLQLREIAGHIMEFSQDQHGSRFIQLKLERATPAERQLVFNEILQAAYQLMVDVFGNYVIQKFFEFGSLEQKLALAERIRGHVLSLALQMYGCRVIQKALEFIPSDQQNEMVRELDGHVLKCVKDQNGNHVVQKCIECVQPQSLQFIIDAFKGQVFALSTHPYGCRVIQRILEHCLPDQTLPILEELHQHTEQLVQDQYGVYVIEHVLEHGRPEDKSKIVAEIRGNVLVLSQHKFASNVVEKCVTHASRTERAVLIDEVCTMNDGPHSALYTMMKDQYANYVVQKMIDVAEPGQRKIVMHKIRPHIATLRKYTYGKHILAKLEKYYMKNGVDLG
# Summary of the method: as §1
# PUM1 PUF domain R1-KSA = PUM1 PUF domain R1-KSA (Homo sapiens, UniProt Q14671 828-1176, S863K;R864S;Q867A)
# Summary of the method: as §1
sequence,measurement,setting,value
GGCUAGAACUAGUGGAUCCCCCGGCGCCCGGCGGCUCGAGCCCGGGUAAGUCUAAAUAGUCUGCAUGCCGCCGGGCGCCAUGCCUGCAGGUCGACUCUAGAAAACAUG,binding signal,PUM1 PUF domain R7-LYG,2.93 log2 enrichment (interaction score)
same,binding signal,PUM1 PUF domain R7-RSS,1.34 log2 enrichment (interaction score)
GGCUAGAACUAGUGGAUCCCCCGGCGCCCGGCGGCUCGAGCCCGGGUAAGCGUAAAUAGUCUGCAUGCCGCCGGGCGCCAUGCCUGCAGGUCGACUCUAGAAAACAUG,binding signal,PUM1 PUF domain R8-RHL,5.48 log2 enrichment (interaction score)
same,binding signal,PUM1 PUF domain R8-PWL,3.61 log2 enrichment (interaction score)
GGCUAGAACUAGUGGAUCCCCCGGCGCCCGGCGGCUCGAGCCCGGGUAAGUGUAAAUAGUCUGCAUGCCGCCGGGCGCCAUGCCUGCAGGUCGACUCUAGAAAACAUG,binding signal,PUM1 PUF domain R8-RHL,3.23 log2 enrichment (interaction score)
same,binding signal,PUM1 PUF domain R8-PWL,2.93 log2 enrichment (interaction score)
same,binding signal,PUM1 PUF domain R3-DHR,3.23 log2 enrichment (interaction score)
same,binding signal,PUM1 PUF domain R3-SRH,4.37 log2 enrichment (interaction score)
GGCUAGAACUAGUGGAUCCCCCGGCGCCCGGCGGCUCGAGCCCGGGUAAGUGUAAGUAGUCUGCAUGCCGCCGGGCGCCAUGCCUGCAGGUCGACUCUAGAAAACAUG,binding signal,PUM1 PUF domain R3-YRQ,3.31 log2 enrichment (interaction score)
same,binding signal,PUM1 PUF domain R3-FCL,4.28 log2 enrichment (interaction score)
same,binding signal,PUM1 PUF domain R3-LRG,3.85 log2 enrichment (interaction score)
GGCUAGAACUAGUGGAUCCCCCGGCGCCCGGCGGCUCGAGCCCGGGUAAGUGUAAUUAGUCUGCAUGCCGCCGGGCGCCAUGCCUGCAGGUCGACUCUAGAAAACAUG,binding signal,PUM1 PUF domain R3-KPS,3.86 log2 enrichment (interaction score)
same,binding signal,PUM1 PUF domain R3-LRG,0.54 log2 enrichment (interaction score)
GGCUAGAACUAGUGGAUCCCCCGGCGCCCGGCGGCUCGAGCCCGGGUAAGUGUAUAUAGUCUGCAUGCCGCCGGGCGCCAUGCCUGCAGGUCGACUCUAGAAAACAUG,binding signal,PUM1 PUF domain R4-GMC,3.12 log2 enrichment (interaction score)
same,binding signal,PUM1 PUF domain R4-SPI,2.21 log2 enrichment (interaction score)
same,binding signal,PUM1 PUF domain R4-WAK,2.71 log2 enrichment (interaction score)
GGCUAGAACUAGUGGAUCCCCCGGCGCCCGGCGGCUCGAGCCCGGGUAAGUGUGAAUAGUCUGCAUGCCGCCGGGCGCCAUGCCUGCAGGUCGACUCUAGAAAACAUG,binding signal,PUM1 PUF domain R5-WWW,3.25 log2 enrichment (interaction score)
same,binding signal,PUM1 PUF domain R5-SVT,3.92 log2 enrichment (interaction score)
GGCUAGAACUAGUGGAUCCCCCGGCGCCCGGCGGCUCGAGCCCGGGUAAGUGAAAAUAGUCUGCAUGCCGCCGGGCGCCAUGCCUGCAGGUCGACUCUAGAAAACAUG,binding signal,PUM1 PUF domain R6-VYE,7.22 log2 enrichment (interaction score)
GGCUAGAACUAGUGGAUCCCCCGGCGCCCGGCGGCUCGAGCCCGGGUAAGUGGAAAUAGUCUGCAUGCCGCCGGGCGCCAUGCCUGCAGGUCGACUCUAGAAAACAUG,binding signal,PUM1 PUF domain R6-VYE,2.43 log2 enrichment (interaction score)
GGCUAGAACUAGUGGAUCCCCCGGCGCCCGGCGGCUCGAGCCCGGGUAAGUUUAAAUAGUCUGCAUGCCGCCGGGCGCCAUGCCUGCAGGUCGACUCUAGAAAACAUG,binding signal,PUM1 PUF domain R7-RSS,2.76 log2 enrichment (interaction score)
GGCUAGAACUAGUGGAUCCCCCGGCGCCCGGCGGCUCGAGCCCGGGUAAGUGUACAUAGUCUGCAUGCCGCCGGGCGCCAUGCCUGCAGGUCGACUCUAGAAAACAUG,binding signal,PUM1 PUF domain R4-SPI,0.54 log2 enrichment (interaction score)
GGCUAGAACUAGUGGAUCCCCCGGCGCCCGGCGGCUCGAGCCCGGGUAAGUGUAAAUCGUCUGCAUGCCGCCGGGCGCCAUGCCUGCAGGUCGACUCUAGAAAACAUG,binding signal,PUM1 PUF domain R1-KSA,3.27 log2 enrichment (interaction score)
